Out of some 360,000 compounds screened, about 7,500 (2.1%) were called active. A call without a number means that no potency is given here. Another 20% or so got no clear call; they are omitted. The sample holds actives, similar compounds and a random draw of the others, so the mix is not that of the screen. Calls come from the whole dose curve; as a rule, active = well fitted inhibition curve with a large enough effect; inconclusive = small, poorly fitted or top-dose-only effect, or effect the other way; inactive = flat fitted curve, though single readings scatter.
Potency is the fitted concentration of half-maximal effect.

This assay can be described thus: Nrf2 qHTS screen for inhibitors. Note: nearly all actives have a fitted effect of over 60% in size. Conditions: A549 ARE-Fluc reporter, luciferase luminescence, 18-24 h; series mostly up to 46 µM. The procedure, abridged:
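Concentration-response testing used A549 ARE_Fluc cells at 5000 cells/well. Following an 18-24 h compound incubation, viability was read by fluorescence (Ex 405/Em 525) and luciferase output by luminescence.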
For orientation: In qHTS, concentration-response curves come from the screen itself.
For the molecule `CCOC(=O)C1CCN(C(=O)CN2C(=O)NC(C)(c3ccc4cc(OC)ccc4c3)C2=O)CC1` (centres undefined), the Potency entry is “inactive”. To `COc1ccc(C(=O)N(Cc2ccccc2)Cc2ccc(OC)c(COc3ccc(NC(C)=O)cc3)c2)c(O)c1` belongs “inactive”; to `COc1ccc(CNCCCNCc2ccc(OC)c(OC)c2)cc1OC`, “inactive”; to `COc1ccc(NC(=O)CN(C)CC(=O)Nc2cccc(C(F)(F)F)c2)cc1`, “inactive”. `COc1cc2nc(SCc3ccc(F)cc3)n3nc(CCn4c(C)nc5ccccc54)nc3c2cc1OC`: the Potency entry was “inactive”. For `O=C(CNC(=O)c1ccccc1)OC(C(=O)Nc1cc([N+](=O)[O-])ccc1F)c1ccccc1` (centres undefined) the value was “inactive”; for `CC(=O)Nc1cccc(/C(C)=N/NC(=O)c2c(-c3ccccc3Cl)noc2C)c1`, 9.2 µM (active); for `COc1ccc(N(C)S(=O)(=O)c2cccc3nsnc23)cc1`, “inactive”. Turning to `NCCCNC(=S)NCCCN(Cc1ccc(Cl)cc1)c1ccc(Br)cn1`, the Potency entry was “inactive”. For the molecule `CCc1ccc(S(=O)(=O)c2nnn3c2nc(N2CCN(CC)CC2)c2sccc23)cc1`, the Potency entry was “inactive”. `CC(=O)OCC(=O)C1(O)CCC2C3CC(C)C4=CC(=O)CCC4(C)C3C(O)CC21C` (centres undefined): the Potency was 0.082 µM (active). For the molecule `COc1ccc(/C=N/NS(=O)(=O)c2ccc(NC(C)=O)cc2)cc1`, the Potency entry was “inactive”. Take `Cc1cccc(NC(=O)c2cccnc2Cl)n1`: the Potency entry is “inactive”. To `N/C(=N\S(=O)(=O)c1cc(C(F)(F)F)cc(C(F)(F)F)c1)c1cccs1` belongs 20.6 µM (active); to `CCn1ccnc1CN(C)C(=O)c1cc(COc2ccc(-n3cncn3)cc2)on1`, “inactive”. For `CCCNC(=O)C(CC)n1nc(CC)n2c(cc3oc(C)cc32)c1=O` (centres undefined), the Potency result was “inactive”. With `COc1ccc(-c2noc(CCC(=O)N(C)c3ccccc3C)n2)cc1`, the Potency is 20.6 µM (active). In the case of `CC(C)(C)OC(=O)C[C@H]1C/C=C\C[C@@H](CC(=O)N[C@H](CO)Cc2ccccc2)C(=O)NC[C@@H](c2ccccc2)OC1=O`, the Potency entry is “inactive”.

In the case of `CCC(=O)OCCNc1nc(-c2ccccc2)nc2ccccc12`, the Potency entry is “inactive”. For the molecule `Cc1[nH]c(=O)c(C(=O)/C=C/c2ccccc2)c2c1CCCC2`, the Potency is 20.6 µM (active). To `CC(C)(C)c1cc(C(=O)NN)n(Cc2ccc(Cl)cc2Cl)n1` belongs “inactive”.

Regarding `COc1cccc(-c2nc(CS(=O)(=O)CC(=O)NCCc3ccc(OC)c(OC)c3)c(C)o2)c1`, the Potency result was “inactive”.

For `CCOc1ccc(C(=O)c2cn(Cc3ccc(F)cc3)c3ccc(F)cc3c2=O)cc1`, the Potency result was “inactive”. `Cc1ccc(-c2cn3c(n2)sc2cc(C(=O)NCCCc4ccccc4)ccc23)cc1`: the Potency entry is “inactive”. For `Cc1cc(Br)ccc1NC(=O)c1sc2ncn(CC(=O)N3CCN(c4ccccn4)CC3)c(=O)c2c1C` the value was 18.4 µM (active); for `CCOc1ccc(NC(=O)c2c(NC(=O)Cc3ccccc3)sc3c2CCC(C)C3)cc1` (centres undefined), “inactive”; for `O=C(NCc1ccccc1)c1cccc(NC(=O)C2CCCCC2)c1`, “inactive”. To `COc1cccc(CC(=NO)c2cccc(OC)c2)c1` belongs “inactive”; to `COc1ccc(CC(=O)NC(C)CCc2ccccc2)cc1` (centres undefined), “inactive”.

As to `O=C1CC[C@@H]2CC3(C[C@@H]4CCN1[C@H]24)Nc1cc([N+](=O)[O-])ccc1NC3=NC1CCCCC1` (some centres undefined), the Potency result was “inactive”.

Regarding `Cc1nnc(N2CCC(C(=O)Nc3ccc(F)cc3)CC2)c2nn(-c3ccc(Cl)cc3)c(C)c12`, the Potency entry was “inactive”. As to `CCN1C[C@@H]2[C@@H]3C(=O)N(Cc4ccccc4)C(=O)[C@@H]3[C@](Cc3ccccc3)(C(=O)OC)N2C1=NC1CCCCC1`, the Potency result was “inactive”. For `Cc1cccc(N2CCN(c3ccc(NC(=O)/C=C\C(=O)O)cc3)CC2)c1` the value was “inactive”; for `O=C(Nc1nnc(-c2ccco2)o1)c1ccc(S(=O)(=O)N2CCOCC2)cc1`, “inactive”. To `COc1ccccc1C(=O)Nc1ccccc1C(=O)Nc1ccccc1` belongs “inactive”; to `Cc1ccc(-c2nn(CCC(=O)Nc3ccc(Cl)c(Cl)c3)c(=O)c3ccccc23)cc1`, “inactive”. To `Cc1cccc(-n2c(SCC(N)=O)nc3c(oc4ccccc43)c2=O)c1` belongs “inactive”.

Consider `CCCCNS(=O)(=O)c1ccc2nc(SCC(=O)Nc3cc(C)cc(C)c3)[nH]c2c1`, for which the Potency was 13 µM (active).

Turning to `Cc1ccccc1C(=O)N(Cc1ccc(N(C)C)cc1)CC1CCCO1` (centres undefined), the Potency entry is “inactive”.

For the molecule `CCn1cc(C(=O)N2CCN(c3cc(Cl)ccc3C)CC2)c(=O)c2cc(S(=O)(=O)N3CCCC3)ccc21`, the Potency entry is “inactive”. For `Cc1cc(N2CCCC2)ccc1NC(=O)COc1ccc(Cl)cc1` the value was “inactive”; for `COc1cccc(CNC(=O)C2CCC(CNS(=O)(=O)c3cccs3)CC2)c1` (centres undefined), “inactive”. To `Cc1ccc(S(=O)(=O)NC(N)=NCCC[C@@H](NC(=O)CNC(=O)c2ccccc2)C(=O)Nc2cc(C(F)(F)F)ccc2Cl)cc1` belongs “inactive”; to `O=C(NCCCc1ccccc1)c1ccc2c(c1)sc1nc(-c3ccc(F)cc3)cn12`, “inactive”; to `CC(=O)c1c(C)[nH]c(C(=O)OCC(=O)Nc2sc3c(c2C#N)CCCC3)c1C`, 18.4 µM (active). To `Cc1ccc(Cl)cc1N1CCN(C(=O)c2cn(C)c3ccc(S(=O)(=O)N(C)C4CCCCC4)cc3c2=O)CC1` belongs “inactive”; to `CCN(c1ccccc1)S(=O)(=O)c1cccc(C(=O)NCc2ccccc2CN2CCOCC2)c1`, “inactive”; to `CCN(CC)CCCC(C)n1c2nc(=O)[nH]c(=O)c-2nc2cc(Cl)ccc21` (centres undefined), 20.6 µM (active). With `CC1CCCN(C(=O)CN2C(=O)c3ccccc3S2(=O)=O)C1` (centres undefined), the Potency entry is “inactive”. To `CCOc1ccc(S(=O)(=O)c2cn(Cc3ccc(OC)cc3)c3ccc(F)cc3c2=O)cc1` belongs “inactive”. `Cc1ccc(Cl)cc1NC(=O)c1ccccn1`: the Potency entry was “inactive”. For `S=C(NCC1CCCO1)N1CCN(c2ccc(Cl)c(Cl)c2)CC1` (centres undefined) the value was 14.6 µM (active). To `COc1ccccc1C(=O)NCCC(=O)N(C)Cc1cccnc1` belongs “inactive”; to `CC(C)N(C(=O)[C@H]1C[C@H](CC(=O)NCCC2=CCCCC2)C(=O)N2CCc3c([nH]c4cc(CCC(=O)N(C)C)ccc34)[C@]12C)C(C)C`, “inactive”. As for `O=C(CN1C(=O)c2ccccc2S1(=O)=O)N1CCc2ccccc21`, the Potency is 4.11 µM (active). To `Cc1ccc(-c2nc3cccc(C)n3c2Nc2ccc3c(c2)OCCO3)cc1` belongs “inactive”.

For the molecule `CCn1c(CN2CCC(C)CC2)nc2cc(NC(=O)c3ccccc3[N+](=O)[O-])ccc21`, the Potency result is “inactive”. To `O=C(CN1C(=O)NC2(CCCCCC2)C1=O)NCc1ccc(F)cc1` belongs “inactive”; to `CCN(CC)S(=O)(=O)c1ccc(Cl)c(NC(=O)c2ccncc2)c1`, “inactive”.

As to `Cc1ccc(NC(=O)COC(=O)C2CC2)cc1S(=O)(=O)N1CCOCC1`, the Potency entry was “inactive”. Take `CC/C(=C(/c1ccccc1)c1ccc(OCC[N+](C)(C)C)cc1)c1ccccc1`: the Potency entry is “inactive”. For `CCc1ccc(OCCCn2c(CCCNC(=O)C3CCCCC3)nc3ccccc32)cc1` the value was “inactive”; for `O=C(NCc1ccccc1CN1CCCC1)C1CCN(S(=O)(=O)c2ccc(Cl)cc2)CC1`, “inactive”; for `O=C(NCCc1ccco1)c1ccc(OCc2cn3ccccc3n2)cc1`, “inactive”. Consider `N#CCc1c[nH]c2ccc([N+](=O)[O-])cc12`, for which the Potency result is “inactive”. To `Cc1ccc(-c2cc(C(F)(F)F)c(C#N)c(SCC(=O)Nc3ccccc3)n2)cc1` belongs “inactive”; to `CN1CCN(S(=O)(=O)c2ccc(N3CCN(c4ccccc4O)CC3)c([N+](=O)[O-])c2)CC1`, 14.6 µM (active). For `O=C(c1cc(C(=O)N2CCN(c3ccc(F)cc3)CC2)cc([N+](=O)[O-])c1)N1CCN(c2ccc(F)cc2)CC1`, the Potency was 18.4 µM (active). With `NC(=O)c1ccc(NC(=O)COC(=O)c2c3c(nc4ccccc24)/C(=C\c2ccc4c(c2)OCO4)CCC3)cc1`, the Potency is 14.6 µM (active). As to `Cc1ccc(Nc2nc(CSc3nnc(-c4ccncc4)n3-c3ccccc3C)cs2)cc1`, the Potency was 9.2 µM (active). To `COC(=O)c1ccc(N2CCOCC2)c(NC(=O)c2ccc3c(c2)OCCO3)c1` belongs “inactive”; to `COc1ccc(CCn2cc3c(c2-c2ccc(Br)cc2)c(=O)n(C)c(=O)n3C)cc1OC`, “inactive”; to `COc1cc(/C=C/CNC[C@H]2O[C@@H](n3cnc(C(N)=O)n3)[C@H](O)[C@@H]2O)ccc1O`, “inactive”. Turning to `COc1ccc(Cl)cc1C=CC=Nc1ccc(S(N)(=O)=O)cc1`, the Potency result is “inactive”. Turning to `Cc1ccccc1N1CC(C(=O)Nc2ccc(S(=O)(=O)N3CCCC3)cc2)CC1=O` (centres undefined), the Potency entry was “inactive”. Take `COc1ccc(NC(=O)C2CCCN(S(=O)(=O)c3cccc4cccnc34)C2)cc1OC` (centres undefined): the Potency entry is “inactive”. For the molecule `CCOCCCNC(=O)c1cn(CC)c2ccc(S(=O)(=O)N3CCc4ccccc4C3)cc2c1=O`, the Potency entry is “inactive”. Regarding `CCOc1ccc(S(=O)(=O)N2CCCCC2)cc1NC(=O)CN1CCCC1c1cccs1` (centres undefined), the Potency is 8.2 µM (active). To `COC[C@@H]1NS(=O)(=O)c2ccc(Br)cc2O[C@H]1c1ccccc1` belongs “inactive”; to `CC(=O)NC(c1cccs1)c1cc(Br)c2cccnc2c1O` (centres undefined), “inactive”; to `C=CCOC(=O)c1ccccc1C(=O)OCC=C`, “inactive”. To `O=C(O)c1ccccc1C(=O)Nc1nc(-c2ccccc2)cs1` belongs “inactive”; to `COc1ccccc1S(=O)(=O)NCc1ccc(C(=O)N(C)Cc2ccc(F)cc2)cc1`, 23.1 µM (active); to `N#Cc1ccc(OC2=NS(=O)(=O)c3ccccc32)cc1`, “inactive”. For `COc1ccccc1N1CCN(C(=O)CN(Cc2ccc(Cl)cc2)S(C)(=O)=O)CC1` the value was 23.1 µM (active); for `CCCN(CC(=O)Nc1ccccc1C)C(=O)c1ccc(OCC(=O)N2CCOCC2)c(OCC)c1`, “inactive”; for `CC(C)NC(=O)C1CCC(Cn2c(=O)c3sccc3n(Cc3ccc(F)cc3)c2=O)CC1` (centres undefined), “inactive”. For `Cc1cccc(N2CCN(C(=O)c3oc(=O)c4ccccc4c3-c3ccccc3)CC2)c1C`, the Potency result is “inactive”.

As to `CCn1c(C(=O)Nc2cc(Cl)ccc2C)cc2sc(Cl)cc21`, the Potency result is “inactive”.

With `Cc1ccc(C)c(N2CCN(CCCNC(=O)Nc3ccc(Cl)cc3)CC2)c1`, the Potency result was “inactive”. To `O=C(N/N=C/c1cccc(OC(=O)c2ccc([N+](=O)[O-])cc2)c1)c1cccnc1` belongs “inactive”; to `CCCCCc1ccc(-c2ccc(OCC)cc2)nc1`, 0.366 µM (active). For the molecule `CCCN(c1ccc(C(C)C)cc1)S(=O)(=O)c1c(C)[nH]c(=O)[nH]c1=O`, the Potency is 5.8 µM (active). To `CCOC(=O)C1CCCN(C(=O)C2CCN(S(=O)(=O)c3ccc(Cl)c(C(F)(F)F)c3)CC2)C1` (centres undefined) belongs “inactive”.

The values above are taken from PubChem BioAssay AID504444 (National Center for Advancing Translational Sciences (NCATS), 2011).
